Test results from PubChem BioAssay.
A number with no mark means an inactive call. The source made the active and inactive calls.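 The calls were made as follows: active = mean inhibition over 43.08%, the solvent-only control mean plus 3 SD; inactive = the rest.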 Square brackets hold non-standard residues; d marks the D form. Peptide text beside a SMILES is read from it. NMeY = CN[C@@H](Cc1ccc(O)cc1)C(=O)O; NMeF = CN[C@@H](Cc1ccccc1)C(=O)O; 2Abz = Nc1ccccc1C(=O)O

These compounds were tested against Nuclear receptor coactivator 3 (Homo sapiens) (UniProt Q9Y6Q9) (assay: NCOA3 GAL4-fusion reporter inhibition – cell-based, luminescence, quadruplicate, confirmation (AID 588792;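 also: 0% = DMSO treated cells and 100% = gossypol at 36 µM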)). Conditions: HEK293 GAL4-SRC3 luciferase reporter, at 3.6 µM, hits give high values.
Chain of Nuclear receptor coactivator 3 (Homo sapiens) (Q9Y6Q9 whole entry, looked up, the tested form may be a part): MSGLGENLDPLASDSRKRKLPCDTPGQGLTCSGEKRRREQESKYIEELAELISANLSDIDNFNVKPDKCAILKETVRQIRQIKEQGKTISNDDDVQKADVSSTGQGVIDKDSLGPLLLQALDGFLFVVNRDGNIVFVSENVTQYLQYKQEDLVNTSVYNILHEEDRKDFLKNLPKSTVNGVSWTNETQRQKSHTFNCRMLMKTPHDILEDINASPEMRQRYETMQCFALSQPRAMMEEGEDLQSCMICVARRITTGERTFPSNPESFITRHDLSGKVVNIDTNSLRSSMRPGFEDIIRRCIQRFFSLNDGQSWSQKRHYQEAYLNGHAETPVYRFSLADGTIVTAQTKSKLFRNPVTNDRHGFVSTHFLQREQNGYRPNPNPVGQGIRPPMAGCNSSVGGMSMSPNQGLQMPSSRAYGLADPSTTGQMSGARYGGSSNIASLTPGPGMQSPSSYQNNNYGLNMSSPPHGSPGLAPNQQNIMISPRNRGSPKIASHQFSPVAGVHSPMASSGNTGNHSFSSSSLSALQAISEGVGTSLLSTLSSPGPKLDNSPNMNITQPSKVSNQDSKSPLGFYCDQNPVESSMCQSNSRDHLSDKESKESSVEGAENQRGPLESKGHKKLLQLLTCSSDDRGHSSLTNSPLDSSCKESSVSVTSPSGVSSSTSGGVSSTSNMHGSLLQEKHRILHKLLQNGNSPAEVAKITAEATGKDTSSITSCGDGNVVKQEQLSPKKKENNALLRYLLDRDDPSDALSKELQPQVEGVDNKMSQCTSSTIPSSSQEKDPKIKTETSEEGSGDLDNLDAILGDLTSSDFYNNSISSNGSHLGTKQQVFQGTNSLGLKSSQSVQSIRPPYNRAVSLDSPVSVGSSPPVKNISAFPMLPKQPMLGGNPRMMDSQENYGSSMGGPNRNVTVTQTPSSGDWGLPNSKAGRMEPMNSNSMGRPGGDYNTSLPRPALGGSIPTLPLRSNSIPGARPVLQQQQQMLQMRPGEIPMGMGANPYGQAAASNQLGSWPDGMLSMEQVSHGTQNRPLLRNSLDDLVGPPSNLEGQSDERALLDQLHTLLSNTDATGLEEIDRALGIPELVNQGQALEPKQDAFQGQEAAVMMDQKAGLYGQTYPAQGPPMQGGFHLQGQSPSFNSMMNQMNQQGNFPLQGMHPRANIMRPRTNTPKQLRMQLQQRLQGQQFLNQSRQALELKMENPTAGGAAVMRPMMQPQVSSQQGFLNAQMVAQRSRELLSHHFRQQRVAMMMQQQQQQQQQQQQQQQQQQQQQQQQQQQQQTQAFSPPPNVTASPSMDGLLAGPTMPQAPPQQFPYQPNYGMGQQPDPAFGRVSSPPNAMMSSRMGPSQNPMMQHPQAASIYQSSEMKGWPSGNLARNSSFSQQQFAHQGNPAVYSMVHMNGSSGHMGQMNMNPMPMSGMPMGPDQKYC

| Structure (SMILES) | inhibition |
| --- | --- |
| CC(=O)Nc1nc(C)c(-c2csc(Nc3cccc([N+](=O)[O-])c3)n2)s1 | 7.09% |
| CS(=O)c1nc(-c2ccc(Br)cc2)cc(-c2ccccc2)c1C#N (stereo not given) | 43.9% (active) |
| c1ccc(-n2nnnc2NCCCN2CCOCC2)cc1 | -14.3% |
| CC(C)C[C@@H]1NC(=O)[C@H](Cc2ccccc2)N(C)C(=O)[C@H](C)NC(=O)c2ccccc2NC(=O)[C@H](Cc2ccc(O)cc2)N(C)C1=O (cyclo([2Abz]A[NMeF]L[NMeY])) | 18.1% |
| Cc1ccc(S(=O)(=O)NCCC(=O)N2CCN(c3ccccc3)CC2)cc1C | 6.68% |
| CCCCCCC(=O)NNC(=O)CC(=O)Nc1ccccc1C(=O)O | 4.52% |
| CCCCNC(=O)c1onc(CSc2cc(C)cc(C)c2)c1C(=O)NCCCC | 7.83% |
| CNCC(C)COc1ccccc1OCc1ccccc1 (stereo not given) | 2.54% |
| C=CCc1cc(C(=O)N2CCCCC2)ccc1O | 14.5% |
| O=C(CN1CC(c2ccccc2)CC1=O)N/N=C/c1cc(Br)ccc1O (stereo not given) | 15.1% |
| COc1ccc(CNC(=O)COC(=O)c2cc(-c3ccc(Cl)s3)nc3ccccc23)cc1 | -14.9% |
| O=C(CCN1CCN(c2ccccc2)CC1)Nc1ccc(Cl)cc1 | 3.39% |
| O=S(=O)(c1ccccc1)c1nc(Nc2cccc(O)c2)sc1Cl | -4.35% |
| Cc1cc2[nH]c3c4ccccc4nc(C)c3c2cc1C | 20.5% |
| COc1cc(C(=O)N/N=C/c2coc3ccc(Cl)cc3c2=O)ccc1O | 24.2% |
| COc1cccc(CNC(=O)c2cc3c(c(-c4cccc(-c5cccc(C#N)c5)c4)n2)[C@H](CCO)N(S(=O)C(C)(C)C)C3)c1 (stereo not given in full) | -23% |
| Cc1ccc2[nH]c(C(=O)N/N=C/c3ccccc3O)c(C)c2c1 | 65.9% (active) |
| CC(C(=O)N1c2ccccc2Sc2ccccc21)n1nnc(-c2cccs2)n1 (stereo not given) | 2.33% |
| CCCc1nn(C)c(C(=O)Nc2cccc(Cl)c2)c1Cl | 15% |
| CC(C)(C)c1csc(Sc2ccc([N+](=O)[O-])cn2)n1 | 13.1% |

| Structure (SMILES) | inhibition |
| --- | --- |
| CCOC(=O)/C(C#N)=C/c1cc(C)n(-c2ccccc2)c1C | 18.5% |
| Cn1c(=O)n(C)c2cc(NS(=O)(=O)c3ccc(C(C)(C)C)cc3)ccc21 | 16.6% |
| O=C(Cn1cnc([N+](=O)[O-])n1)N/N=C/c1cc(Cl)ccc1O | 20.3% |
| COc1ccc(CNC(=O)c2ccc(Cl)c(S(=O)(=O)N3CCOCC3)c2)cc1OC | 12.8% |
| CCOc1ccc(OCC)c(NC(=O)CN(C)S(=O)(=O)c2cccc3nsnc23)c1 | 1.36% |
| CCC(O)CC(C(=O)NNc1ccccc1)C(=O)NNc1ccccc1 (stereo not given) | -2.21% |
| Clc1ccc(C[n+]2cc(-c3ccccc3)n3c2CCCCC3)c(Cl)c1 | 22.4% |
| O=C(Cc1ccccc1)NNC(=O)Nc1cccc(Cl)c1 | 10.6% |
| NC(=S)Nc1cc(Cl)cc(Cl)c1 | 23.7% |
| Cc1cc(=O)oc2cc(NC(=O)COc3cccc(C(F)(F)F)c3)ccc12 | 7.34% |
| Cc1ccc(NS(=O)(=O)c2ccc(OCC(=O)NCc3ccncc3)cc2)cc1 | 8.87% |
| Cc1cc[n+](C(C)C(=O)c2ccc(-c3ccccc3)cc2)cc1 (stereo not given) | 8.52% |
| COc1ccc(OC)c(N/C=C/C(=O)c2ccccc2)c1 | 44.8% (active) |
| S=c1[nH]nc(C2CCCCC2)n1/N=C/c1ccco1 | -2.38% |
| COc1ccccc1NC(=O)Nc1nnc(Cc2ccc(F)cc2)s1 | 3.85% |
| CN(Cc1cccc(F)c1)C(=O)C1CC(=O)N(Cc2ccco2)C1 (stereo not given) | -0.39% |
| CC(=O)c1ccc(Nc2c3c(nc4ccccc24)CCCC3)cc1 | 32.7% |
| CC(=O)Nc1ccc(C(=O)N/N=C/c2cc(Br)cc(Br)c2O)cc1 | 6.09% |
| O=C(Nc1ccc(OC(F)(F)F)cc1)Nc1cccc([N+](=O)[O-])c1 | -15.5% |
| COc1ccc(C(=O)Cn2nc(CNc3ccc(Br)cc3)[n+]3c2CCCCC3)cc1 | -7.02% |
